Screening results (PubChem)
Many of the other results were omitted from the sample, so hits are more common in it than they were.
12-LOX inh: Primary qHTS assay for inhibitors of human arachidonate 12S-lipoxygenase (ALOX12): Round 2. Polyunsaturated fatty acid lipoxygenase ALOX12 (Homo sapiens), P18054. 1.1% of 580,000 active. purified 12hLO, xylenol orange hydroperoxide absorbance. Potency, µM (series often up to 108 µM), usual class: inhibitors
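Hydroperoxide product was detected by ferrous iron/xylenol orange as the 573 to 405 nm absorbance ratio. Arachidonic acid at 40 uM (final) was turned over for 30 min at room temperature by 150 nM human 12hLO, pH 7.0 Hepes buffer, after 15 min compound preincubation.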
VDR inh: Inhibitors of the vitamin D receptor (VDR): qHTS. Vitamin D3 receptor (Homo sapiens), P11473. VDR-SRC2-3 peptide fluorescence polarization, 2 h. Potency, µM, usual class: inhibitors. 0.93% of 400,000 active. AID 504847, 2011
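Signal is fluorescence polarization, reporting how far test compounds block the interaction of VDR with the SRC2-3 coregulator peptide after a 2 h room-temperature incubation.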
Sfp PPTase inh: qHTS Assay for Inhibitors of Bacillus subtilis Sfp phosphopantetheinyl transferase (PPTase). 3.5% of 310,000 active. 4'-phosphopantetheinyl transferase ffp (Bacillus subtilis), Q9F4F7. Biochemical Sfp PPTase activity, qHTS. Potency, µM, most hits filed as inhibitors. AID 1490, 2009;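 further: the enzyme is Sfp with the accession as filed and its product quenches rhodamine fluorescence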
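Step 1, compound plus 15 nM Sfp-PPTase, 15 min, room temperature. Step 2, add rhodamine-CoA (5 uM) and BHQ-2-YbbR (12.5 uM). Step 3, read 525/598 nm fluorescence at 0 and 30 min.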
GRP78 ERSR act: qHTS for Inducers of the Endoplasmic Reticulum Stress Response (ERSR) in Human Glioma: qHTS; U87-MG GRP78 promoter luciferase reporter, 16 h; 0.02% of 420,000 active; AID 602332, 2012; Potency, µM, actives largely listed as activators; further: series mostly up to about 76 µM; nearly all actives have a fitted effect of over 35% in size
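Stably transfected U87-MG glioma cells carrying a GRP78-based luciferase sensor; 16 h compound incubation. Luminescence end-point read 10 min after Bright-Glo addition at room temperature.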
G9a inh: qHTS Assay for Inhibitors of Histone Lysine Methyltransferase G9a. 8.8% of 350,000 active. Potency, µM (titrated, usually from 102 µM), hits mostly inhibitors. G9a H3K9 monomethylation, AlphaScreen, 2 h. Histone-lysine N-methyltransferase EHMT2 (Homo sapiens), Q96KQ7. AID 504332, 2011; further: nearly all actives have a fitted effect of over 75% in size
Target sequence (Q96KQ7 913-1193 limits assumed): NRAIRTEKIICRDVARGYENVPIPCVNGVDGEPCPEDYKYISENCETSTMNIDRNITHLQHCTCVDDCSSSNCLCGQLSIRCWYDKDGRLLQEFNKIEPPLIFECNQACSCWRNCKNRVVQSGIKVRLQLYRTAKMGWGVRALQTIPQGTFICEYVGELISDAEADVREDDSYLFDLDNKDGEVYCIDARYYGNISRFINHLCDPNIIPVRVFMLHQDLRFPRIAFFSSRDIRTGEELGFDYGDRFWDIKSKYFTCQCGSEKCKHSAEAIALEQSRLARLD
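Using a bead-based AlphaScreen, monomethylated H3K9 product from 2 h room-temperature reactions (G9a 20 nM, peptide 500 nM, SAM 20 uM) was detected with 0.5 ug/mL rabbit anti-H3K9me1 antibody.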
Large screens that a line does not name were inactive; ! = not confirmed by another sample. The call rests on the fitted dose curve; in most records, active means well fitted curve in the direction sought with a large enough effect; inconclusive means small, poorly fitted or top-dose-only effect, or another doubt; inactive means no such curve, though single readings can be large; an effect the other way counts as inactive or inconclusive.

COc1cccc(-c2c(NC(=O)c3ccc([N+](=O)[O-])cc3)oc3ccc(Cl)cc3c2=O)c1	none (no result: VDR inh, Sfp PPTase inh, GRP78 ERSR act, G9a inh)
COCCn1nnnc1C(c1cccc(OC)c1OC)N1CCN(C(=O)c2ccco2)CC1 (centres undefined)	G9a inh 50µM
O=C(CNC(=O)c1ccccc1)NCCc1ccc(O)c(O)c1	12-LOX inh inconclusive, Sfp PPTase inh 50µM, G9a inh 8.9µM (no result: VDR inh, GRP78 ERSR act)
CCc1nnc(NC(=O)C2CCCCC2)s1	Sfp PPTase inh 31.6µM, G9a inh inconclusive
COC(=O)[C@@]1(Cc2ccc(F)cc2)[C@H]2c3cc(C(=O)N(C)C)n(Cc4ccc(OC)c(OC)c4)c3C[C@H]2CN1C(=O)c1ccccc1	G9a inh 50µM
Cc1nc(NC(=O)c2ccco2)sc1-c1csc(Nc2ccc(Cl)cc2)n1	12-LOX inh inconclusive
Cc1ccccc1-c1csc(C(C)(O)c2ccccc2)n1 (centres undefined)	12-LOX inh inconclusive (no result: VDR inh, Sfp PPTase inh, G9a inh)
O=C(COC(=O)CNC(=O)c1ccccc1)NCCc1ccccc1	none
Cc1ccccc1OCC(=O)NNC(=S)NC(=O)c1ccccc1[N+](=O)[O-]	none
Cc1ccc(CN(C(=O)CCCc2cccs2)C2CC2)cc1	12-LOX inh 8.91µM (no result: VDR inh, Sfp PPTase inh, GRP78 ERSR act, G9a inh)
FC(F)(F)c1cccc(CSc2ncnc3ccccc23)c1	none (no result: VDR inh, Sfp PPTase inh, GRP78 ERSR act, G9a inh)
COc1ccc2c(c1)nc(SCC(=O)C(C)(C)C)n2C	VDR inh inconclusive, Sfp PPTase inh 56.2µM, G9a inh inconclusive
COc1ccc(OCC(=O)N(Cc2sccc2C)C2CCS(=O)(=O)C2)cc1 (centres undefined)	G9a inh 71µM!
CC(=O)Nc1ccc2nc3c(=O)n(C)c(=O)n(C)c3nc2c1	Sfp PPTase inh inconclusive, G9a inh 40µM
Cc1ccc(S(=O)(=O)Nn2c(O)c(C=C3N=c4ccccc4=N3)sc2=S)cc1	12-LOX inh 35µM, G9a inh inconclusive
COCCN(C(=O)CSc1nnc(-c2ccc(C(C)(C)C)cc2)n1N)c1c(N)n(CC(C)C)c(=O)[nH]c1=O	G9a inh 40µM (no result: Sfp PPTase inh)
O=C(NCc1ccco1)c1cccc(NC(=O)c2ccco2)c1	G9a inh 56µM
c1cc(CNc2ccc(N3CCOCC3)cc2)ccn1	VDR inh inconclusive, Sfp PPTase inh 50.1µM, G9a inh 39.8µM
CC(=O)Nc1ccc2nc(SCc3ccccc3)sc2c1	none (no result: Sfp PPTase inh)
CC1CNC(Cc2ccccc2)CN1C(=O)OC(C)(C)C (centres undefined)	none (no result: VDR inh, Sfp PPTase inh, GRP78 ERSR act, G9a inh)
C=CCn1c(SCCCc2ccccc2)nc2c1c(=O)n(C)c(=O)n2C	none (no result: VDR inh, Sfp PPTase inh, GRP78 ERSR act, G9a inh)
COCCNC(=O)c1cc2nc(-c3ccccc3)cc(C)n2n1	none
FC(F)(F)c1cccc(NC(=S)Nc2cccc(NC(=S)Nc3cccc(C(F)(F)F)c3)n2)c1	Sfp PPTase inh 20µM (no result: G9a inh)
CCCCCNC(=O)C(c1cccc2ccccc12)n1c(=O)c(-c2ccccc2)nc2ccccc21 (centres undefined)	none (no result: VDR inh, Sfp PPTase inh, GRP78 ERSR act, G9a inh)
CCCCSc1nc2c(c(=O)[nH]c(=O)n2C)n1CCc1ccccc1	G9a inh inconclusive
Cc1c(C)n(C)c2ccc(C(=O)NCc3cccs3)cc12	G9a inh 50µM
O=C(N/N=C/c1ccc(OC(=O)c2ccccc2Cl)cc1)c1cc(O)cc(O)c1	Sfp PPTase inh inconclusive, G9a inh 8.9µM
Cc1cccc(Cn2c(NC3CCCCC3)nc3c2c(=O)[nH]c(=O)n3C)c1	none (no result: VDR inh, Sfp PPTase inh, GRP78 ERSR act, G9a inh)
O=C(Cc1ccc([N+](=O)[O-])cc1)Nc1ccc2c(c1)OCO2	none
Cc1cc(-c2ccc(C(C)C)c(S(=O)(=O)NCc3ccco3)c2)on1	12-LOX inh inconclusive, G9a inh 79µM
CO/N=C(\C(=O)N[C@@H]1C(=O)N2C(C(=O)O)=C(COC(N)=O)CS[C@H]12)c1ccco1	G9a inh inconclusive
CC(NC(=O)c1cc(=O)[nH]c2ccccc12)c1ccccc1 (centres undefined)	none
COc1cccc(-c2nc(N3CCC(C)CC3)c3ccccc3n2)c1O	12-LOX inh inconclusive, Sfp PPTase inh inconclusive, G9a inh 35µM
CCCc1cc(C(=O)OC)c(NC(=O)CC2Sc3ccc(C(F)(F)F)cc3NC2=O)s1 (centres undefined)	none (no result: VDR inh, Sfp PPTase inh, GRP78 ERSR act, G9a inh)
